Results filed as inconclusive are left out. Activity calls are given as the source filed them. How the source made its calls: active means hit-call score of the fitted dose curve at least 0.9, where 1 is the maximum; inconclusive means response in the unintended direction; inactive means score below 0.9.
These molecules were tested on xenobiotic metabolism (CYP1A2), CYP1A2 (gene 1544) (assay: CLD_CYP1A2_6hr: CellzDirect (CLD) Gene Expression Assay for xenobiotic metabolism (CYP1A2) at 6 hours (AID 2283663);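 on AC50: potency is for induction meaning a rise in mRNA above DMSO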).
Procedure: (§1) CLD_6hr is a cell-based, multiplexed-readout assay that uses hepatocyte, a human liver primary cell, with measurements taken at 6 hours after chemical dosing in a 96-well plate.CLD_CYP1A2_6hr is one of 16 assay component(s) measured or calculated from the CLD_6hr assay. It is designed to make measurements of mRNA induction, a form of inducible reporter, as detected with chemiluminescence signals by Quantitative Nuclease Protection Assay (qNPA) technology.Data from the assay component CLD_CYP1A2_6hr was analyzed at the endpoint, CLD_CYP1A2_6hr, in the positive analysis fitting direction relative to DMSO as the negative control and baseline of activity. Using a type of inducible reporter, gain-of-signal activity can be used to understand changes in the reporter gene as they relate to the gene CYP1A2. Furthermore, this assay endpoint can be referred to as a primary readout. To generalize the intended target to other relatable targets, this assay endpoint is annotated to the cyp intended target family, where subfamily is xenobiotic metabolism.
Human hepatocyte cultures were treated daily for two consecutive days with fresh dosing solutions containing appropriate concentrations of the 320 ToxCast chemicals (chemical identities were blinded to CellzDirect and other ToxCast collaborators), vehicle control (0.2% DMSO), and positive control inducers as summarized in Table 1. […] These replicate data, coupled with internal replicates designed within the blinded ToxCast chemical library, provided additional data to evaluate interindividual differences between hepatocyte preparations and their potential impact on chemical profiles.Cell morphology and integrity were evaluated using phase-contrast microscopy as an indicator of hepatocyte cell health (Tyson & Green, 1987). Cultures for each treatment group (i.e., media, vehicle [0.2% DMSO], positive control inducers [multiple concentrations], and the ToxCast chemicals [multiple concentrations]) were observed and cell morphology was assessed relative to vehicle control cultures at each harvest time point (0, 6, 24, or 48 h). […] Images were evaluated at the conclusion of the study to assess changes in cell integrity and account for the effects of chemical exposure on uncharacteristic changes in concentration-dependent gene expression profiles. […]

SMILES	AC50	outcome
CCNc1nc(NC(C)C)nc(SC)n1	262 nM (active)	
CN(C)c1nc(=O)n(C2CCCCC2)c(=O)n1C		inactive
Cc1ccccc1CO[C@@H]1C[C@@]2(C(C)C)CC[C@]1(C)O2		inactive
CCSC(=O)N(CC)C1CCCCC1		inactive

The molecules below were run on xenobiotic metabolism (CYP2C9), CYP2C9 (gene 1559) (assay: CLD_CYP2C9_6hr: CellzDirect (CLD) Gene Expression Assay for xenobiotic metabolism (CYP2C9) at 6 hours (AID 2283664)).
Procedure: as §1, with “plate.CLD_CYP2C9_6hr” for “plate.CLD_CYP1A2_6hr”, “CLD_CYP2C9_6hr” for “CLD_CYP1A2_6hr”, “CLD_CYP2C9_6hr,” for “CLD_CYP1A2_6hr,”, “CYP2C9.” for “CYP1A2.”
Human hepatocyte cultures were treated daily for two consecutive days with fresh dosing solutions containing appropriate concentrations of the 320 ToxCast chemicals (chemical identities were blinded to CellzDirect and other ToxCast collaborators), vehicle control (0.2% DMSO), and positive control inducers as summarized in Table 1. […] These replicate data, coupled with internal replicates designed within the blinded ToxCast chemical library, provided additional data to evaluate interindividual differences between hepatocyte preparations and their potential impact on chemical profiles.Cell morphology and integrity were evaluated using phase-contrast microscopy as an indicator of hepatocyte cell health (Tyson & Green, 1987). Cultures for each treatment group (i.e., media, vehicle [0.2% DMSO], positive control inducers [multiple concentrations], and the ToxCast chemicals [multiple concentrations]) were observed and cell morphology was assessed relative to vehicle control cultures at each harvest time point (0, 6, 24, or 48 h). […]

SMILES	outcome
CN(C)c1nc(=O)n(C2CCCCC2)c(=O)n1C	inactive
CCSC(=O)N(CC)C1CCCCC1	inactive
CCC(C)(CC)c1cc(NC(=O)c2c(OC)cccc2OC)on1	inactive

Reference: PubChem BioAssay (EPA / NIEHS)
